Compound activity: PubChem BioAssay, National Center for Advancing Translational Sciences (NCATS)
Hits are enriched below; roughly 4.4% of the tested compounds scored in any of these assays.
p53ts 39C tox: kills p53ts cells at the nonpermissive temperature; H1299-p53A138V viability at 39C, ATP luminescence, 24 h; Potency, µM (top dose mostly 46.1 µM), without a hit: at the top dose activity change, negative = cell killing, actives largely listed as cytotoxic; 1.5% of 130,000 active; AID 902; also: nearly all actives have a fitted effect of over 55% in size
HPGD inh: HPGD (human) dehydrogenase inhibition. P15428. purified HPGD, NADH fluorescence kinetic, PGE2 substrate. Potency, µM, without a hit: at the top dose activity change, negative = inhibition, actives largely listed as inhibitors. 4.3% of 150,000 active; active = well fitted inhibition curve with a large enough effect, not every such curve was filed as active; inconclusive = small, poorly fitted or top-dose-only effect, or another doubt; inactive = no such curve, though single readings can be large or run the other way
Target sequence (P15428 whole entry, looked up): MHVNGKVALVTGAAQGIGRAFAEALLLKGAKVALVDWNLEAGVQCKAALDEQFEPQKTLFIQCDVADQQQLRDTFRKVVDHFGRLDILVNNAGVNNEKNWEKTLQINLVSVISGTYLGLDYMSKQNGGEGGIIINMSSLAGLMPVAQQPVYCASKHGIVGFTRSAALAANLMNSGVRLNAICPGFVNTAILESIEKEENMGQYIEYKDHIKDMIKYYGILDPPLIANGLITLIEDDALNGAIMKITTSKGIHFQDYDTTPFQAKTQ
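NADH formation kinetics: reaction with 30 uM PGE2 and 1 mM NAD+ (final), 20 nM enzyme, Tris-HCl pH 8 with Tween 20, after 15 min compound preincubation at room temperature. Fluorescence change, last versus first of five reads.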
p53ts 32C tox: p53ts cell cytotoxicity, permissive temperature; H1299-p53A138V at 32C, ATP luminescence viability, 24 h; Potency, µM (doses to about 46.1 µM), inactives show top-dose activity change, negative = cytotoxicity, most hits filed as cytotoxic; 0.93% of 130,000 active;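 also: 0% = DMSO and -100% = full killing by reference compound; nearly all actives have a fitted effect of over 55% in size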
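Cells: H1299 p53ts (A138V), 600/well, pre-incubated 16–30 h at 37C. Cpd up to 46 uM, 24 h, 32C. Readout: ATPlite luminescence, 20 min RT. Normalization: DMSO vs tamoxifen 100 uM. AC50 by Hill equation.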
12-hLO inh: 12-hLO (ALOX12) enzyme inhibition | 0.12% of 150,000 active | purified 12-hLO, xylenol orange hydroperoxide absorbance | Potency, µM (highest dose often 57.1 µM), without a hit: at the top dose activity change, negative = inhibition, usual class: inhibitors; also: nearly all actives have a fitted effect of over 55% in size
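150 nM 12hLO, 25 mM Hepes pH 7.0 + 0.01% Triton X-100; cpd preinc 15 min RT; 40 uM arachidonic acid, 30 min RT; Fe-XO 30 min; A573/A405 ratio as read-out.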
Active calls of the source: *; ? = inconclusive; . = no result given; [ ] = remark or other dose. Unless noted, calls follow the shape of the dose curve; as a rule, active = well fitted curve in the direction sought with a large enough effect; inconclusive = small, poorly fitted or top-dose-only effect, or another doubt; inactive = no such curve, though single readings can be large; an effect the other way counts as inactive or inconclusive. Unless noted, % is scaled to controls: 0 for no effect and ±100 for the full control effect; potency is read from the fitted curve at half-maximal effect.

SMILES	p53ts 39C tox	HPGD inh	p53ts 32C tox	12-hLO inh
CCOC(=O)CSC1=C(C#N)C(c2ccccc2)C(C(C)=O)=C(C)N1 (stereo not drawn)	-3.5%	-20.7%	-3.9%	4.7%
CCc1ccc(OCC(=O)NCc2ccco2)c(Br)c1	-7.0%	35.5µM*	-14.6%	-8.5%
COCc1cc(CN2CCCC2)c(O)c2ncccc12	?	-9.3%	3.9%	?
CCCCC[C@H](O)C/C=C1/C(=O)C=C[C@@H]1C/C=C\CCCC(=O)O	.	?	.	-4.0%
COCc1cc(=O)n2c(-c3ccccc3OC)n[nH]c2n1	4.3%	-25.1%	-14.1%	0.3%
COc1ccc(N2CCN(Cc3nc4c(c(=O)[nH]c(=O)n4C)n3CC(C)C)CC2)cc1	-2.8%	.	5.5%	.
O=C1C(C=Nc2ccccc2O)=C(O)c2ccccc21	?	-13.7%	10µM*	-1.7%
CC(=O)OC1CCC2(C)C(=CCC3C2CCC2(C)C3C[C@@H]3O[C@]32C(C)=O)C1 (stereo partly drawn)	-9.1%	-3.9%	-0.9%	4.5%
COc1ccc(-c2nnc(SCC(=O)N(C)C3CCCCC3)o2)cc1OC	-0.6%	.	2.2%	.
CCOC(=O)C1CCCN(C(=O)c2cc(-c3ccc(C)cc3)on2)C1 (stereo not drawn)	?	15.8µM*	?	-5.1%
COc1ccc(-c2nc3cnc(OC)nc3n(Cc3cccc(OC)c3)c2=O)cc1	-9.3%	?	-11.4%	-1.2%
Cc1ccc(-c2csc3ncnc(Sc4nnc(CN5CCCCCC5=O)o4)c23)cc1	?	-27.3%	25.1µM*	-13.6%
CCN1CCN(C(=O)c2ccc(CN(c3ccccc3)S(=O)(=O)c3ccccc3)cc2)CC1	.	14.1µM*	.	-2.4%
COC(=O)c1ccc(CCc2cc(O)ccc2O)cc1	48.4%[9.22 µM]	0.398µM*	?	3.55µM*
Cc1ccc(C)c(Nc2nn3c(=O)c4ccc(C(=O)NCc5cccs5)cc4nc3s2)c1	?	.	15.8µM*	.
NC(=O)c1c(NC(=O)C2CCCO2)sc2c1CCCC2 (stereo not drawn)	11.6%	8.91µM*	9.4%	-3.5%
CCCCCNC(=O)c1ccc2c(c1)ncn2-c1cccc(C)c1	-22.6%	.	-20.8%	.
COc1cc(C=O)ccc1OCCSc1ccc(Cl)cc1	.	11.2µM*	.	4.3%
Cn1c(=O)cc(SCC(=O)NCC2CCCO2)c2ccc(Cl)cc21 (stereo not drawn)	10.1%	14.1µM*	-7.5%	-4.2%
CCOc1ccccc1NC(=O)c1ccc(NC(=O)c2ccco2)cc1	32.9%	-8.0%	1.1%	4.5%
Cc1cc(-c2n[nH]c(=S)n2/N=C/c2sccc2C)n[nH]1	.	22.4µM*	.	-6.7%
O=C(CSc1ccccc1C(=O)O)NC1CCCCCCC1	.	-1.9%	.	-5.7%
N#CCc1ccccc1[N+](=O)[O-]	10.4%	8.91µM*	10.3%[1.84 µM]	-4.8%
Cc1ccc(C(=O)Nc2nc3ccc(S(C)(=O)=O)cc3s2)o1	12.6µM*	-23.3%	11.2µM*	11.0%
Cn1ccc2cc(S(=O)(=O)N3CCN(C(=O)Nc4cccc(F)c4)CC3)ccc21	-3.1%	.	3.1%	.
SMILES	p53ts 39C tox	HPGD inh	p53ts 32C tox	12-hLO inh
CCCCCCCCCCCCC(=O)N1CCCC[C@H]1CNC(=O)[C@@H](N)CCCCN	31.6µM*	-3.6%	-6.8%	7.2%
CC1CCc2c(sc(NC(=O)C3c4ccccc4Oc4ccccc43)c2C(=O)OC(C)C)C1 (stereo not drawn)	-18.0%	.	-3.7%	.
O=C(NCc1ccc2c(c1)OCO2)C1COc2ccccc2O1 (stereo not drawn)	7.2%	4.47µM*	11.3%	-3.7%
N/C(=N\OC(=O)N1c2ccccc2Sc2ccccc21)c1ccccc1	.	17.8µM*	.	-24.6%
CCOC(=O)c1ccc2nc(NC(=O)c3ccco3)sc2c1	?	-11.3%	?	4.0%
CCC(C)(C)C(=O)O[C@@H]1C[C@@H](C)C=C2C=C[C@H](C)[C@H](CC[C@@H]3C[C@@H](O)CC(=O)O3)[C@H]21	.	-2.4%	.	-0.7%
Cc1oc2ccc(O)c(CN3CCCCCC3)c2c1C(=O)Nc1cccc(C(F)(F)F)c1	15.8µM*	.	-29.0%	.
COc1ccc(CCC(=O)NC2CC(=O)N(c3ccccc3)C2)cc1 (stereo not drawn)	26.5%	.	4.9%	.
CCC(=O)Nc1ccc(CC)cc1-c1nc2ccccc2n(CC(=O)Nc2ccccc2C)c1=O	-2.2%	.	4.2%	.
Cc1cccc(-c2noc(-c3ccc(NC4CCCC4)c([N+](=O)[O-])c3)n2)c1	-4.0%	.	4.0%	.
O=C(CC(c1ccccc1)c1ccccc1O)NCc1ccccc1Cl (stereo not drawn)	.	15.8µM*	.	0.4%
c1ccc(CCc2nn3c(C4COc5ccccc5O4)nnc3s2)cc1 (stereo not drawn)	-4.6%	10µM*	3.0%	2.8%
Nc1ccc2nc(-c3cc(Cl)c(N)c(Cl)c3)[nH]c2c1	?	102.7%	14.1µM*	-5.9%
